Source: PubChem
Most compounds without a hit are left out; they make up all but 7.5% or so of the library.
NPC1 prom act: activators of NPC1 promoter; Potency, µM (highest dose often 9.22 µM), for inactives: top-dose activation, most hits filed as activators; AID 485313; Huh7 NPC1 promoter luciferase reporter, 24 h; hit rate 2.4% among 320,000; also: % of control where 0% means no effect; nearly all actives have a fitted effect of over 60% in size
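Compounds in DMSO were transferred onto Huh7 NPC1-luciferase reporter cells pre-incubated 2 h; after 24 h at 37 °C, Amplite reagent was dispensed and luminescence recorded 10 min later.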
SMN2 splice enh: SMN2 splice variant enhancement; HEK293 SMN2-luciferase splicing reporter, luminescence, 30-36 h; Potency, µM (titrated, usually from 46.1 µM), for the others: at the highest dose activity change, positive = activation, most hits filed as activators; hit rate 2.8% among 210,000; also: % of control where 0% means no effect; nearly all actives have a fitted effect of over 55% in size
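qHTS luciferase splicing reporter: luminescence rises when SMN2 exon 7 is included in transfected HEK293 cells. Compound exposure lasted 30-36 h at 37C, with 4.5 mM final sodium butyrate as control, followed by a ONE-Glo read.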
FLuc modulator: inhibits or activates purified firefly luciferase, miR-21 counter-screen | P08659 | purified FLuc, Km substrates, luminescence inhibition | Potency, µM (series often up to 57.5 µM), inactives show at the top dose activity change, negative = inhibition, usual class: inhibitors | hit rate 6.9% among 360,000 | AID 588342;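 also: plate controls were vehicle for no effect and reference inhibitor for full effect; nearly all actives have a fitted effect of over 55% in size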
Target sequence (P08659 whole entry, looked up): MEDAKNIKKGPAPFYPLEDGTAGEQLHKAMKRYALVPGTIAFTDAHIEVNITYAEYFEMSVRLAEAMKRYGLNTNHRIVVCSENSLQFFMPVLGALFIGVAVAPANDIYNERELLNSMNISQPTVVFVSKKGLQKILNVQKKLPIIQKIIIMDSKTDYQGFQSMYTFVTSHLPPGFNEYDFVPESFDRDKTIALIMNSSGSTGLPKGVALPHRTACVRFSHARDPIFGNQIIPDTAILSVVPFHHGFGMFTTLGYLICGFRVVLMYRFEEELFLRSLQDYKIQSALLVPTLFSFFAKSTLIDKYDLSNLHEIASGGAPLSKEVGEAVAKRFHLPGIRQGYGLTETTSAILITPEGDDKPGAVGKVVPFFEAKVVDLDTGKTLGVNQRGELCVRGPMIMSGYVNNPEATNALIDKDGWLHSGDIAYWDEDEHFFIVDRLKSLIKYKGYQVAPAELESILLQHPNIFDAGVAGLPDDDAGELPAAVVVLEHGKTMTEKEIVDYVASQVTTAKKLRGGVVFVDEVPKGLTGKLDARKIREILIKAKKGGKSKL
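Biochemical qHTS of compounds, final roughly 60 µM downward over six points, against 10 nM purified firefly luciferase using Km concentrations of substrates (10 uM D-luciferin, 10 uM ATP) in Tris acetate pH 7.5 buffer; luminescence output.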
ELG1 genotoxic: genotoxicity induction in ELG1-luciferase HEK293T cells; HEK293T ELG1-luciferase reporter, luminescence, 16 h; Potency, µM (titrated, usually from 46 µM), without a hit: at the highest dose activity change, positive = activation, usual class: activators; hit rate 1.3% among 330,000; AID 504466; also: % of control where 0% means no effect; nearly all actives have a fitted effect of over 60% in size
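Genotoxicity was scored as increased ELG1-luciferase reporter signal, measured by ONE-Glo luminescence (30 min, room temperature). Compound or vehicle exposure of the HEK293T reporter cells lasted 16 hr at 37°C.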
Rab9 prom act: activators of Rab9 promoter. Huh7 Rab9 promoter-luciferase reporter, luminescence, 24 h. Potency, µM (top dose mostly 9.22 µM), without a hit: at the highest dose activation, negative = inhibition, hits mostly activators. hit rate 2.8% among 320,000. AID 485297; also: % of control where 0% means no effect; nearly all actives have a fitted effect of over 60% in size
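Measured in stably transfected Huh7 cells bearing a Rab9 promoter–luciferase construct: 24 h compound treatment at 37 °C, followed by luminescence detection.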
KinaseGlo FLuc: Kinase-Glo luciferase inhibition (counter-screen); Q27757; Kinase-Glo luciferase, ATP luminescence, 8 min; Potency, µM (titrated, usually from 38.3 µM), inactives show at the top dose activity change, negative = inhibition, most hits filed as inhibitors; hit rate 0.28% among 200,000; AID 1379; also: % is scaled to controls: 0 for no effect and ±100 for the full control effect; nearly all actives have a fitted effect of over 60% in size
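Recombinant Kinase-Glo luciferase, 10 uM ATP (linear range), luciferin; imidazole pH 7.2 / KCl / MgCl2 / Tween / BSA buffer; 8 min RT; luminescence.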
An asterisk follows results filed as active; ? = inconclusive; . = no result given; [ ] = dose if it differs, or a comment. Calls follow the shape of the dose curve; as a rule, active = well fitted curve in the direction sought with a large enough effect; inconclusive = small, poorly fitted or top-dose-only effect, or another doubt; inactive = no such curve, though single readings can be large; an effect the other way counts as inactive or inconclusive. Potency is read from the fitted curve at half-maximal effect.

SMILES	NPC1 prom act	SMN2 splice enh	FLuc modulator	ELG1 genotoxic	Rab9 prom act	KinaseGlo FLuc
CC(C)(C)c1ccc(C(=O)NC(=S)NCc2ccco2)cc1	19%	.	19µM*	9%	8%	.
CN(C)S(=O)(=O)c1ccc(C(=O)OCCc2ccccc2)cc1	1%	.	15µM*	14%	0%	.
CCC(C(=O)NC1CCCC1)N(Cc1ccco1)C(=O)CNS(=O)(=O)c1ccccc1 (stereo not drawn)	-2%	.	0%	-3%	-1%	.
COc1ccc(NC(=O)c2cc(-c3ccccc3Cl)no2)cc1	1%	-9%	9.5µM*	8%	-3%	-1%
Cc1onc(-c2ccccc2)c1C(=O)NC1CC1	-4%	.	-2%	-1%	-4%	.
O=[N+]([O-])c1cccc(NC(=S)N2CCN(c3ccccn3)CC2)c1	-1%	.	1%	-10%	-9%	.
O=[N+]([O-])c1cc(-c2nc(-c3ccccn3)no2)ccc1NCc1ccccc1	.	.	-18%	.	.	.
Cc1ccc(-c2nnc(NC(=O)c3ccco3)o2)c(C)c1	?	.	2.7µM*	-4%	?	.
CNC(C)C#Cc1ccc2oc3cccc(OC)c3c(=O)c2c1 (stereo not drawn)	24%	.	15µM*	?	?	.
O=C(Nc1cccc(F)c1)c1ccc(-c2ccccc2)s1	.	16%	2.1µM*	.	.	.
COc1cc2ccccc2cc1C(=O)Nc1cccc(-c2nc3cc(C)c(C)cc3o2)c1C	.	-4%	?	.	.	.
CN(Cc1ccc(F)cc1)C(=O)CCc1nnc(-c2ccccc2)o1	?	.	17µM*	?	?	0%
CC#CC(=O)N1CCC(CCC(=O)N(C)Cc2ccccc2)CC1	-6%	.	0%	8%	0%	.
Cc1cccnc1NC(=O)CN1C(=O)c2ccccc2S1(=O)=O	1%	.	-10%	1%	-2%	.
COc1ccc(C(=O)Nc2nc3ccccc3s2)c(OC)c1	?	.	0.015µM*	-28%	-25%	.
O=c1c2c3c(sc2nc(NCCO)n1Cc1ccco1)CCCCC3	14%	41%	15µM*	17%	13%	-1%
O=[N+]([O-])c1ccc(O)c(/C=N/Nc2ccccn2)c1	-15%	-86%	4%	14%	-25%	-1%
Cc1ccc(CNC(=O)c2ccc(N3CCCC3)c(NC(=O)Nc3ccc(F)c(Cl)c3)c2)cc1	.	.	3%	.	.	.
COc1ccc(-c2cc(=O)n3[nH]cnc3n2)cc1	.	.	15µM*	.	.	.
O=C(N/N=C/c1c(-c2ccccc2)[nH]c2ccccc12)c1cccnc1	1%	?	3µM*	-2%	15%	4%
CCC(CC)c1nnc(NC(=O)c2ccc3ccccc3n2)s1	?	13µM*	5.4µM*	?	?	-3%
COc1cccc(-c2nc(-c3ccc(NC(=O)c4cccs4)cc3)no2)c1	30%	-17%	13µM*	14%	?	0%
NS(=O)(=O)c1ccc(NC(=O)CSc2n[nH]c(=O)n2C2CC2)cc1	4%	.	1%	3%	0%	.
Cc1nc2ccc(NC(=O)c3ccco3)cc2nc1C	19%	24%	?	17%	?	-4%
COc1ccc(C(=O)O/N=C(\N)c2ccccn2)c(OC)c1	0.5µM*	.	2.7µM*	1.5µM*	0.5µM*	.
SMILES	NPC1 prom act	SMN2 splice enh	FLuc modulator	ELG1 genotoxic	Rab9 prom act	KinaseGlo FLuc
COc1cc(/C=N/NC(=O)c2nonc2C)ccc1O	-1%	7%	?	3%	-1%	-14%
CCc1ccc(NC(=O)C(=O)c2ccccc2NC(C)=O)cc1	1.6µM*	.	?	?	2.8µM*	.
S=C(Nc1ccc(Oc2ccccc2)cc1)NC1CCCC1	2%	?	?	0%	-6%	6%
COc1ccc(Cc2nnc(NC(=O)c3ccccc3F)s2)cc1OC	-4%	.	0%	3%	0%	.
CC(=O)Nc1ccccc1C(=O)C(=O)Nc1ccc(F)c(Cl)c1	4µM*	.	3%	?	3.2µM*	.
Cc1nnc(C)n1/N=C/c1ccc(-c2ccccc2Cl)o1	-2%	.	-13%	23µM*	1%	.
O=C1OCCC1Sc1nc2ccccc2s1 (stereo not drawn)	-4%	8%	0%	1%	-4%	2%
Cn1c(-c2ccccc2)c(/C=N/NC(=O)c2cccnc2)c2ccccc21	21%	?	5.4µM*	-14%	1%	0%
O=C(/C=C/c1cccc(Cl)c1)NCc1cccs1	10%	-2%	?	2%	8%	-1%
CCOC(=O)c1cnc2ccc(OC)cc2c1Nc1ccc(OCc2ccccc2Cl)cc1	.	-34%	-8%	.	.	.
Cc1cc(C(=O)NCC(=O)OCC(=O)N(C(C)C)C(C)C)ccc1[N+](=O)[O-]	3%	13µM*	0%	1%	1%	-1%
CC1=C(C)CC2C(C1)C(=O)c1ccc(Br)cc1S2(=O)=O (stereo not drawn)	-7%	.	5%	2%	-4%	.
O=C(CSc1nc2ccccc2o1)N/N=C/c1ccccc1	-2%	-4%[1.84 µM]	-2%	16%	1%	-2%
CC(=O)c1cccc(OCc2cc(C(=O)NCc3nc(C)c(C)s3)no2)c1	?	.	17µM*	?	?	.
COc1ccc(C)cc1NS(=O)(=O)c1ccc2c3c(cccc13)C(=O)N2	.	-45%	-7%	.	.	.
Cc1ccc(OCC(=O)N2CCCC(CO)(CCOc3ccccc3)C2)cc1 (stereo not drawn)	-6%	.	1%	-4%	-6%	.
Cc1ccc(-n2c(C)cc(C(=O)CSc3nnnn3C)c2C)cc1	0.71µM*	?	2.7µM*	13%	0.71µM*	-14%
CCN(CC)c1ccc(NC(=O)c2ccc3c(c2)c(C)c(C)n3C)cc1	-4%	-28%	9.5µM*	1%	1%	-4%
O=C(CNc1ccccc1)N/N=C/c1ccc2c(c1)OCO2	5%	7%	?	2%	3%	1%
C=CCn1cc(/C=N/Nc2nc3ccccc3[nH]2)c2ccccc21	1%	30%	5.4µM*	10%	-6%	2%
O=C(N=C1SC2CS(=O)(=O)CC2N1CCc1ccc(F)cc1)C1CCCCC1 (stereo not drawn)	-2%	.	0%	2%	-9%	.
CSc1cccc(NC(C)=O)c1	2%	5%	-15%	0%	-1%	-7%
CCCCC(=O)Nc1cccc(-c2cn3ccsc3n2)c1	26%	8%	15µM*	5%	27%	-5%
